# Inconclusive results are not listed. Activity calls are given as the source filed them. How the source made its calls: active means hit-call score of the fitted dose curve at least 0.9, where 1 is the maximum; inconclusive means response in the unintended direction; inactive means score below 0.9.
# Key:
# [1] = molecular target: human Adrenergic, Alpha 2A Receptor (Adra2A), ADRA2A (gene 150) (UniProt P08913); assay: NVS_GPCR_hAdra2A: NovaScreen (NVS) G Protein-Coupled Receptor Assay for human Adrenergic, Alpha 2A Receptor (Adra2A) (AID 2283257)
# Sequence of human Adrenergic, Alpha 2A Receptor (Adra2A), ADRA2A (gene 150) (P08913 whole entry, looked up): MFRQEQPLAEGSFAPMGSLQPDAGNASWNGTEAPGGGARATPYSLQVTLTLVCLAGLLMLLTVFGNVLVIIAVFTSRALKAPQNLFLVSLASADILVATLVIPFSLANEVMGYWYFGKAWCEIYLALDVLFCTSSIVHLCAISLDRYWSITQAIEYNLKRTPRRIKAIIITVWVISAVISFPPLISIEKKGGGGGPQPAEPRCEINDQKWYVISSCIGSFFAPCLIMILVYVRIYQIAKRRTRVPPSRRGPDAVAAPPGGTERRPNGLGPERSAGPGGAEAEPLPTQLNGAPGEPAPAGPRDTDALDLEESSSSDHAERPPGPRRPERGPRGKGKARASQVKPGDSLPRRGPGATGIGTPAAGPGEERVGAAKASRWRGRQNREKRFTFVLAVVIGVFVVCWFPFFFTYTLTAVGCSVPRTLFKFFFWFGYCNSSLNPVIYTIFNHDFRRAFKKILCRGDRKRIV
# In short: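 Displacement of a specific radioligand from HT29 membrane protein was counted by filter scintillation after 1 h. Compounds were screened in duplicate at 25 uM, and actives were retested in concentration series. Fitting was positive-direction against DMSO.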
# [2] = molecular target: human Adrenergic, Beta 1 Receptor (Adrb1), ADRB1 (gene 153) (UniProt P08588); assay: NVS_GPCR_hAdrb1: NovaScreen (NVS) G Protein-Coupled Receptor Assay for human Adrenergic, Beta 1 Receptor (Adrb1) (AID 2283258)
# Sequence of human Adrenergic, Beta 1 Receptor (Adrb1), ADRB1 (gene 153) (P08588 whole entry, looked up): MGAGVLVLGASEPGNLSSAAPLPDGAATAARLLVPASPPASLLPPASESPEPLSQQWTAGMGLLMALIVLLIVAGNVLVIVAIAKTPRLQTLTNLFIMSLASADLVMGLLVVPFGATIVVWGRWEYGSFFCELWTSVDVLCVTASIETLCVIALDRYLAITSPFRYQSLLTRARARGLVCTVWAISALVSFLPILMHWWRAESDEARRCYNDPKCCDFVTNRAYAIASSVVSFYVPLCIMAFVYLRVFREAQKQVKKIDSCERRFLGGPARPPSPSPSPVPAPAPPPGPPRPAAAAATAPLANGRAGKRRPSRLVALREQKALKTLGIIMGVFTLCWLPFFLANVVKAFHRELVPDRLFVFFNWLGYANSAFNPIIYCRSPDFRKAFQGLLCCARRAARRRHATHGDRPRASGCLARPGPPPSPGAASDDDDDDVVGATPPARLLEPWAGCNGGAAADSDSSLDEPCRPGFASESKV
# In short: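 Membranes/protein extracted from human neuroepithelioma cells, radioligand competition binding read by filtration and scintillation 2 h post-dose. Single 25 uM duplicate screen, then concentration-response follow-up; DMSO as negative control.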
# [3] = molecular target: Beta-2 adrenergic receptor (Homo sapiens) (UniProt P07550); assay: NVS_GPCR_hAdrb2: NovaScreen (NVS) G Protein-Coupled Receptor Assay for human Adrenergic, Beta 2 Receptor (Adrb2) (AID 2283261)
# Sequence of Beta-2 adrenergic receptor (Homo sapiens) (P07550 whole entry, looked up): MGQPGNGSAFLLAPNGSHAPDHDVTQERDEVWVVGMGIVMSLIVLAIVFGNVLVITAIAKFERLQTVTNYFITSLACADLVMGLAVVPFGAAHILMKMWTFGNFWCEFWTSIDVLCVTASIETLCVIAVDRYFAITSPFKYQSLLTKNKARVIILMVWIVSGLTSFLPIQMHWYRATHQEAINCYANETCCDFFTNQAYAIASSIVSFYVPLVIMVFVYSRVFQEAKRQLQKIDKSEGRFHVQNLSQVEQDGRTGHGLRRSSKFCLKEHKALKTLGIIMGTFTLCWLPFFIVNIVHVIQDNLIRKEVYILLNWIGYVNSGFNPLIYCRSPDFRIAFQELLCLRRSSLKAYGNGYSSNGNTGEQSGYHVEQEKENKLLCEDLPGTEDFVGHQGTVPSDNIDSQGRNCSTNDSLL
# In short: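 Compounds screened in duplicate at 25 uM, then actives in concentration series. Human beta-2 receptor from CHO material, cell-free; radioligand displacement after 1 h measured by filtration and scintillation against DMSO baseline.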
# [4] = molecular target: human Dopamine Receptor D4.4 (DRD4.4), DRD4 (gene 1815) (UniProt P21917); assay: NVS_GPCR_hDRD4.4: NovaScreen (NVS) G Protein-Coupled Receptor Assay for human Dopamine Receptor D4.4 (DRD4.4) (AID 2283264)
# Sequence of human Dopamine Receptor D4.4 (DRD4.4), DRD4 (gene 1815) (P21917 whole entry, looked up): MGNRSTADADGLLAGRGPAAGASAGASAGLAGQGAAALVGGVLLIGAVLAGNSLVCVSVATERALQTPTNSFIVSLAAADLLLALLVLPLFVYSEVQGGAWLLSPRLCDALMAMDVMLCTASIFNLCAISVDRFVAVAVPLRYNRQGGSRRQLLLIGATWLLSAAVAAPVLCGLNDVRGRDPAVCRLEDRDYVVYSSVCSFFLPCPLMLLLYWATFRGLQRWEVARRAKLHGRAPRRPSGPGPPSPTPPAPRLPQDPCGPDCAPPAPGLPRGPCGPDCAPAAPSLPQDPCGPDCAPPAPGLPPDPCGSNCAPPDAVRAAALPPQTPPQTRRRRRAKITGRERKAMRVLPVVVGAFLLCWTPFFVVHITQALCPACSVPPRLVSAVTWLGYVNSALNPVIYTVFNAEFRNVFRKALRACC
# In short: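 Filter-binding assay with a tritiated or iodinated ligand, cell-free receptor prepared from CHO, 1 hour. Loss of bound radioactivity versus DMSO; single 25 uM duplicate screen, then concentration-response for actives.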
# [5] = molecular target: human Adrenergic, Beta 3 Receptor (Adrb3), ADRB3 (gene 155) (UniProt P13945); assay: NVS_GPCR_hAdrb3: NovaScreen (NVS) G Protein-Coupled Receptor Assay for human Adrenergic, Beta 3 Receptor (Adrb3) (AID 2283262)
# Sequence of human Adrenergic, Beta 3 Receptor (Adrb3), ADRB3 (gene 155) (P13945 whole entry, looked up): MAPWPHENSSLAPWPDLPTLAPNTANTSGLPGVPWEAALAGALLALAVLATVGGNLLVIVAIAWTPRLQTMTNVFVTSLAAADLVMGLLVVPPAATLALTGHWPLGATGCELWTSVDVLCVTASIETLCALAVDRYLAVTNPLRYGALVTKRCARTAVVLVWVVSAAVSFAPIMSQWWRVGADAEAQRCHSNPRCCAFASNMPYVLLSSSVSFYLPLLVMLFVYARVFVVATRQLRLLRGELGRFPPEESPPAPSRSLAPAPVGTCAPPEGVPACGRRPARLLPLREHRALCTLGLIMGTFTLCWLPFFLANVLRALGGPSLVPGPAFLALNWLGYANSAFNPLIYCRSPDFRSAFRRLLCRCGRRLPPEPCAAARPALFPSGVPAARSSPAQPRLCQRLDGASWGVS
# In short: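 A cell-free filter binding assay read by scintillation counting, with displacement of a specific radioligand measured after 1 hour. The receptor source was SK-N-MC extracts (cells pretreated with isoproterenol and 8-bromo-cAMP). Compounds were first tested at 25 uM in duplicate and then in concentration series.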
# [6] = molecular target: human Histamine 1 Receptor (H1), HRH1 (gene 3269) (UniProt P35367); assay: NVS_GPCR_hH1: NovaScreen (NVS) G Protein-Coupled Receptor Assay for human Histamine 1 Receptor (H1) (AID 2283268)
# Sequence of human Histamine 1 Receptor (H1), HRH1 (gene 3269) (P35367 whole entry, looked up): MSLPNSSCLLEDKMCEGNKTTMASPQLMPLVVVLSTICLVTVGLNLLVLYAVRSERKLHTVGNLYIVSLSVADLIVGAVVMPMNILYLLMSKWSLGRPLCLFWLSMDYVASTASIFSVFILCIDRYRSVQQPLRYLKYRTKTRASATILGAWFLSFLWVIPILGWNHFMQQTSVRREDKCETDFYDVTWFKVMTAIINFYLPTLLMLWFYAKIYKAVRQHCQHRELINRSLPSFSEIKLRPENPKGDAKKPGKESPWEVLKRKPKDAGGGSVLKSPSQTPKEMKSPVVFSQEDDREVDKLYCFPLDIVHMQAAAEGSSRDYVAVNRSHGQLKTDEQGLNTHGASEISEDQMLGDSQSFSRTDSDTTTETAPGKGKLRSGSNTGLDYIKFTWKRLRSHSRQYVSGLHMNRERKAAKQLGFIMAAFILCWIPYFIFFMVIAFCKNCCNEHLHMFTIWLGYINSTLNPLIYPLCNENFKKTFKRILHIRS
# In short: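 Filter-based scintillation detection of radioligand binding to human H1, 1 h incubation; chemicals screened in duplicate at 25 uM, then concentration-response; signal loss relative to DMSO taken as activity.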
# [7] = molecular target: human Endothelin Receptor Type B (ETB), EDNRB (gene 1910) (UniProt P24530); assay: NVS_GPCR_hETB: NovaScreen (NVS) G Protein-Coupled Receptor Assay for human Endothelin Receptor Type B (ETB) (AID 2283267)
# Sequence of human Endothelin Receptor Type B (ETB), EDNRB (gene 1910) (P24530 whole entry, looked up): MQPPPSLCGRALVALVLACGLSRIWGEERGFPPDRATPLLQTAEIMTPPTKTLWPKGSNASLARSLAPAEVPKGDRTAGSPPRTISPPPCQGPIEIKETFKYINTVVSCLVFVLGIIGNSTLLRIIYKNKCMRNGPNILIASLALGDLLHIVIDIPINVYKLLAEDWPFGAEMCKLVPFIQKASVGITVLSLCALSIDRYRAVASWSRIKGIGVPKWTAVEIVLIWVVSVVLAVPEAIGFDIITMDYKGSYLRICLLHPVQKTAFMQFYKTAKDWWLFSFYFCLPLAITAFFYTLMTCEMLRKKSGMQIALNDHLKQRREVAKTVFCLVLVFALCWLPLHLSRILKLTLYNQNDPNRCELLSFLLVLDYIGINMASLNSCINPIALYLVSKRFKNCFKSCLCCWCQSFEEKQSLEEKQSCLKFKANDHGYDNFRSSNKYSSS
# In short: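 Filter-based scintillation readout of radioligand displacement, 4 h, using membranes from human astrocytoma cells. Actives from a 25 uM duplicate screen were retested in concentration-response (top 50 uM) relative to DMSO baseline.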
smiles,measurement,setting,value
CC[C@H](C)[C@H]1O[C@]2(C=C[C@@H]1C)C[C@@H]1C[C@@H](C/C=C(\C)[C@@H](O[C@H]3C[C@H](OC)[C@@H](O[C@H]4C[C@H](OC)[C@@H](NC)[C@H](C)O4)[C@H](C)O3)[C@@H](C)/C=C/C=C3\CO[C@@H]4[C@H](O)C(C)=C[C@@H](C(=O)O1)[C@]34O)O2,AC50,[1],26.8 µM (active)
same,AC50,[2],9.83 µM (active)
same,AC50,[3],18.1 µM (active)
same,AC50,[4],16.2 µM (active)
CCOP(=S)(OCC)Oc1ccc2c(C)c(Cl)c(=O)oc2c1,outcome,[1],inactive
CON=C(C(=O)OC)c1ccccc1CON=C(C)c1cccc(C(F)(F)F)c1,outcome,[5],inactive
CCOP(=O)(SC(C)CC)N1CCSC1=O (stereo unspecified),outcome,[5],inactive
same,outcome,[6],inactive
Cc1cc(C2CC2)nc(Nc2ccccc2)n1,AC50,[4],12.3 µM (active)
CNC(=O)Oc1cccc2c1OC(C)(C)O2,outcome,[7],inactive
CN(C)C(=O)Nc1cccc(C(F)(F)F)c1,outcome,[6],inactive

# Source: PubChem BioAssay (EPA / NIEHS)
